# High-throughput results from PubChem BioAssay.
# CYP2C9 act: increases human cytochrome P450 2C9 activity. P11712. 96,000 tested, 1.4% active. activation factor at 5 µM. recombinant CYP2C9, luciferin-H conversion, luminescence; hits give high values; factor 1 = untreated enzyme, 0 = blocked;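 active = activation factor of 2 or more for CYP2C9 at a 5 µM dose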;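 note: 0 = sulfaphenazole-blocked wells and 1 = vehicle-only wells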
# Cav32 inh: human Cav3.2 channel inhibition, primary screen | B-score at 10 µM | 100,000 tested, 4% active | O95180 | Cav3.2-expressing cells, Fluo-4 calcium fluorescence FDSS; hits give low values;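 active = single-dose well whose peak fluorescence ratio is a statistical outlier from its plate by either plate-standardised score or position-corrected B-score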
# CYP2C19 act: activators of human cytochrome P450 2C19 | activation factor at 5 µM | AID 1025 | P33261 | recombinant CYP2C19, luciferin-H EGE luminescence; hits give high values; 0 = fully inhibited enzyme, 1 = untreated enzyme | 96,000 tested, under 10 active;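 active = activation factor of at least 2 at 5 µM in the primary screen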;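 note: 0 = wells with 2.5 mM tranylcypromine and 1 = vehicle-only wells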
# CYP2C19 inh: human CYP2C19 inhibition | 96,000 tested, 21% active | CYP2C19 Supersomes, luciferin-H EGE luminescence, 30 min | AID 778 | inhibition, % at 5 µM;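 active = CYP2C19 inhibition above a set limit at 5 µM in the primary screen, cut at about 50% in these data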;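 note: plate controls were negative control wells for no effect and 2.5 mM tranylcypromine positive control for full effect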
# CYP2C9 inhib: human CYP2C9 inhibition | P11712 | 96,000 tested, 20% active | CYP2C9 Supersomes, luciferin-H conversion, luminescence | inhibition, % at 5 µM;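 active = blocking of liver enzyme CYP2C9 beyond about 50% at 5 µM, limit read from the data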
# * = called active by the depositor; . = not tested or not shown. Sampled rows, rich in hits. Any-hit rate of the full collection: about 27%.
SMILES,CYP2C9 act,Cav32 inh,CYP2C19 act,CYP2C19 inh,CYP2C9 inhib
O=C(CSCc1cccc(Cl)c1)N1CCN(Cc2ccc3c(c2)OCO3)CC1,0.8,-5.1*,0.7,31,16
COc1ccccc1N(C(C)=O)C1SC(=O)N(c2ccccc2)C1=O (stereo unspecified),1.1,1.2,0.5,54*,-7
Cc1nc2ccccc2nc1OCC(=O)N1CCN(c2ccccc2)CC1,1.2,0.098,0.8,23,-24
Clc1ccc(Sc2cc(Cl)c(-c3ccccc3)nn2)cc1,0.3,-3,0.4,55*,66*
CCOC(=O)N1CCN(C(=O)CCn2nc(-c3ccc(Cl)cc3)ccc2=O)CC1,0.9,-0.45,0.9,10,13
CC(=O)N1CCc2cc(S(=O)(=O)NC(Cc3ccccc3)C(=O)NC3CCCCCC3)ccc21 (stereo unspecified),0.5,-0.39,0.7,35,53*
Cc1cc(O)c(C(C[N+](=O)[O-])c2ccc(Cl)cc2)c(=O)o1 (stereo unspecified),0.2,0.46,0.5,47,84*
O=C(CSc1nc(-c2ccco2)cc(C(F)(F)F)n1)NCC1CCCO1 (stereo unspecified),0.8,1.1,0.3,71*,24
Cc1nc(SCC(=O)Nc2ccccc2)c2oc3ccccc3c2n1,0.2,-0.57,0.5,51*,80*
CN(c1ccccc1C(N)=O)S(=O)(=O)c1ccccc1,.,0.12,.,.,.
Brc1cc2[nH]cnc2c2ccccc12,1.2,2,0.5,50*,-21
CCn1c(COc2cccc(C)c2)nc2ccccc21,.,-4*,.,.,.
O=C(c1ccc2c(c1)OCCO2)N(c1ccccn1)C1CCCCC1,0.5,1.3,0.7,26,52*
O=C1c2ccccc2C(Nc2ccc3c(c2)OCO3)N1Cc1ccc2c(c1)OCO2 (stereo unspecified),0,-4,0.1,88*,97*
Cn1c(=O)n(CC(=O)OCc2ccccc2)c(=O)c2c1nc1n2CCCN1C1CCCCC1,.,0.066,.,.,.
O=C1CSC(c2cccnc2)N1c1ccc(F)cc1 (stereo unspecified),0.9,-0.63,1,2,14
Cn1nc(CC(=O)Nc2cccc3ncccc23)c2ccccc2c1=O,1.1,1.2,1.1,-12,-7
CC(Sc1ccc(Cl)cc1)C(=O)Nc1ccccc1C(=O)N1CCOCC1 (stereo unspecified),1.1,0.46,1.1,-5,-10
COc1ccc(Cl)cc1N(C)C(=O)CCc1nc(-c2ccc(C)cc2)no1,0.1,-5.7*,0.1,92*,94*
COc1ccc(Oc2nccc(-c3ccccc3)c2C#N)cc1,0.7,-0.4,0.7,30,28
COC(=O)Cn1ncc2c3ccccc3n(Cc3ccccc3)c2c1=O,0.7,-0.35,0.7,34,30
CC1(C)CC(=O)N(CC(=O)NCc2ccc(F)cc2)c2ccccc2S1(=O)=O,0.9,1.3,0.4,62*,8
CN(C)[C@@H](CO)c1nnc([C@H](Cc2ccc(O)cc2)NC(=O)C2CCNCC2)o1,.,-0.24,.,.,.
CCn1cc(S(=O)(=O)CC(=O)N2CCc3ccccc32)c2ccccc21,.,-0.042,.,.,.
Cn1c(NCc2ccccc2)nc2c1c(=O)n(Cc1ccc(Br)cc1)c(=O)n2C,0,-0.0075,0.1,89*,97*
SMILES,CYP2C9 act,Cav32 inh,CYP2C19 act,CYP2C19 inh,CYP2C9 inhib
COc1ccccc1C(=O)NC(C)C(c1cccs1)N1CCN(C)CC1 (stereo unspecified),.,-0.2,.,.,.
CC(C)n1c(N2CCN(CC(=O)Nc3ccc4c(c3)OCCO4)CC2)nc2ccccc21,0.7,-3,0.4,58*,26
CC1CCN(C(=O)C(Cc2ccccc2)n2cccc2)CC1 (stereo unspecified),0.8,-0.46,0.1,93*,22
Cc1ccc2c(c1)CN1CN2Cc2cc(C)ccc21,0.6,-0.51,0.5,54*,42
COc1ccc(N2C(=O)CC(NC3CCCCNC3=O)C2=O)cc1 (stereo unspecified),.,0.29,.,.,.
Cc1cc(NC(=O)CSc2ccc3nnc(-c4ccc(F)cc4)n3n2)no1,0.7,-0.0069,1,-1,33
CCCS(=O)(=O)c1snnc1C,0.9,-0.036,1.1,-10,8
Fc1cccc(Cn2cc(C(=S)N3CCCCC3)c3ccccc32)c1,0.7,-4.9*,0.9,9,28
Cc1ccccc1/C(N)=N/OC(=O)/C=C/c1ccccc1,1.2,-1.1,1,4,-21
O=C1CC(c2ccccc2)Cc2nc3nc(C(F)(F)F)nn3cc21 (stereo unspecified),0.4,-0.13,0.5,49,62*
Cc1nc(-c2ccc(Cl)cc2)sc1C1(C)CC(c2ccncc2)=NO1 (stereo unspecified),.,0.73,.,.,.
Cc1cccc(C)c1NC(=O)CSc1nc(COc2ccccc2)nc2ccccc12,0.1,-2,0.3,66*,90*
CCOC(=O)COc1ccc(S(=O)(=O)NCc2ccncc2)cc1,0.3,-5.3*,0,98*,67*
N#Cc1ccc(C23CC4(C2)[C@H](CN(Cc2cccnc2)[C@@H]4c2ccccc2)C3c2ccccc2)cc1 (stereo partly specified),.,-1.1,.,.,.
O=C(N/N=C/c1cc([N+](=O)[O-])ccc1N1CCNCC1)c1ccc([N+](=O)[O-])cc1,1,-1.2,0.9,6,4
O=C(NNC(=O)c1ccc(SCC2CCCO2)c([N+](=O)[O-])c1)c1ccc(F)cc1 (stereo unspecified),0.8,-0.076,1,-3,19
CCCNS(=O)(=O)c1ccc(NC(=O)c2cccnc2)cc1,0,0.47,0.6,38,98*
CNC(=O)c1ccccc1NC(=O)c1ccc(C)c(S(=O)(=O)N2CCCCC2)c1,0.4,-0.16,0.3,70*,62*
CCc1cccc(C)c1N(C(=O)Cn1c(COC)nc2ccccc21)C(C)COC (stereo unspecified),0.6,-0.5,0.8,22,36
Cc1ccc(C(=O)CSc2nc3cccnc3n2C)cc1,1.6,-0.053,0.7,32,-56
O=C(NC1CCCC1)c1cccc(S(=O)(=O)N2CCCCC2)c1,0.8,.,0.9,8,24
COc1ccc(NC(=O)CSc2nc3c(c(=O)n2-c2ccccc2)SCC3)c(OC)c1,1,.,1.1,-9,-3
O=C(Cn1c(=O)[nH]c2ccsc2c1=O)N1CCN(c2ccc(F)cc2)CC1,.,0.4,.,.,.
Cc1cc(OC(C)C(=O)N/N=C/CC(C)c2ccccc2)ccc1Cl (stereo unspecified),0.8,-6.5*,0.3,74*,25
COc1cccc(N2CCN(C3CC(=O)N(c4ccc(Cl)c(Cl)c4)C3=O)CC2)c1 (stereo unspecified),0.9,-6.4*,0.9,9,9
CCOC(=O)c1nn(-c2ccc(Br)cc2)cc1C(=O)c1cccc2ccccc12,1.2,-1.4,0.7,28,-20
COc1ccc(Br)cc1S(=O)(=O)N1CC(C)OC(C)C1 (stereo unspecified),.,0.34,.,.,.
CC(NC(=O)c1ccc(F)cc1)c1ccc2c(c1)CCCC2 (stereo unspecified),1.2,-8.5*,0.8,18,-20
